Source: PubChem
PLK1 PBD block: qHTS for Inhibitors of PLK1-PDB (polo-like kinase 1 - polo-box domain): Primary Screen | Serine/threonine-protein kinase PLK1 (Homo sapiens), P53350 | AID 720504, 2013 | Plk1 PBD binding of FITC phosphopeptide, fluorescence polarization | 360,000 compounds, 2.8% hits | Potency, µM, for inactives: max response, negative = inhibition, hits mostly inhibitors; note: series mostly up to about 57 µM; nearly all actives have a fitted effect of over 65% in size
Tau fibril FP: qHTS for Inhibitors of Tau Fibril Formation, Fluorescence Polarization. Microtubule-associated protein tau (Homo sapiens), P10636. K18 P301L tau heparin fibrillization, Alexa594 FP, 6 h. Potency, µM (top dose mostly 57.7 µM), inactives show top-dose activity, negative = inhibition, actives largely listed as inhibitors. 280,000 compounds, 0.39% hits. AID 1468, 2008; note: nearly all actives have a fitted effect of over 55% in size
Target sequence (P10636 561-689 P618L limits assumed): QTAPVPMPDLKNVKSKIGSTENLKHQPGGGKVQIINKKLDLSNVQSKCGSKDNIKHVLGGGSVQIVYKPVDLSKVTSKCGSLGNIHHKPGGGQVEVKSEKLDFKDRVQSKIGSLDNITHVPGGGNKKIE
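Steps: dispense K18 P301L tau (15 uM plus 0.24 uM Alexa 594 tracer, final) in pH 7 sodium acetate; add compound; add heparin (20 uM final); incubate 6 hr, 37 C; add ThT (30 uM final); after 1 hr ambient, read FP.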
Sfp inh: qHTS Assay for Inhibitors of Bacillus subtilis Sfp phosphopantetheinyl transferase (PPTase). Biochemical Sfp PPTase activity, qHTS. Potency, µM, inactives show largest response in the series, negative = inhibition, most hits filed as inhibitors. 310,000 compounds, 3.5% hits. AID 1490, 2009;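 note: the enzyme is Sfp with the accession as filed and its product quenches rhodamine fluorescence; 0% = enzyme reaction without inhibitor and -100% = no enzyme wells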
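Step 1, compound plus 15 nM Sfp-PPTase, 15 min, room temperature. Step 2, add rhodamine-CoA (5 uM) and BHQ-2-YbbR (12.5 uM). Step 3, read 525/598 nm fluorescence at 0 and 30 min.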
Tau fluor cs: Counterscreen qHTS for Inhibitors of Tau Fibril Formation, Fluorescence Polarization; 280,000 compounds, 0.93% hits; AID 1463, 2008; Potency, µM (highest dose often 57.7 µM), for the others: at the highest dose activity change, negative = decrease; tau K18 P301L Alexa594 fluorescence, heparin fibrillization; note: nearly all actives have a fitted effect of over 55% in size
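Human K18 P301L tau (15 uM unlabeled plus 0.24 uM Alexa 594-labeled, final) in 100 mM sodium acetate pH 7 was mixed with compound and 20 uM heparin and incubated 6 hr at 37 C.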
VDR inh: Inhibitors of the vitamin D receptor (VDR): qHTS | VDR-SRC2-3 peptide fluorescence polarization, 2 h | Vitamin D3 receptor (Homo sapiens), P11473 | 400,000 compounds, 0.93% hits | Potency, µM, for the others: max response, negative = inhibition, hits mostly inhibitors
Target sequence (P11473 whole entry, looked up): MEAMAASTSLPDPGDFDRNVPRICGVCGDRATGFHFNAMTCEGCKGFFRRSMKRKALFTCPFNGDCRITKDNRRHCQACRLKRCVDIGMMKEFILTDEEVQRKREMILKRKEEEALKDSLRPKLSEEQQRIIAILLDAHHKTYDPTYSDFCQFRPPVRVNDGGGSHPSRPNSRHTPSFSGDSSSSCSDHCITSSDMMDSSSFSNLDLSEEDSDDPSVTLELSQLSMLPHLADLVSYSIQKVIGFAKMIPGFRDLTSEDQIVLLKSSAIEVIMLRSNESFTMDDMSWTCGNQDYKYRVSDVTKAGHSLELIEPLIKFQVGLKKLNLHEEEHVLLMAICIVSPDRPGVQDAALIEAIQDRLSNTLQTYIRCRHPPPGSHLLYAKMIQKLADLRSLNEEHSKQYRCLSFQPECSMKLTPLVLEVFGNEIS
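FP read-out; VDR + SRC2-3 coactivator peptide; 23 nl compound by pintool; 2 h RT incubation; reagents held at 4 deg C, protected from light.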
Tau ThT inhib: qHTS for Inhibitors of Tau Fibril Formation, Thioflavin T Binding | recombinant tau K18 P301L (four-repeat tau fragment), heparin-induced fibrillization, ThT fluorescence | Potency, µM (series often up to 57.4 µM), without a hit: top-dose activity, negative = inhibition, actives largely listed as inhibitors | 270,000 compounds, 2.1% hits | Microtubule-associated protein tau (Homo sapiens), P10636; note: nearly all actives have a fitted effect of over 55% in size
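Recombinant human tau K18 fragment […] carrying P301L, 15 uM unlabeled plus 0.24 uM Alexa 594-labeled, was fibrillized with 20 uM heparin in 100 mM sodium acetate pH 7 for 6 hr at 37 C; 30 uM ThT fluorescence read after 1 hr.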
* = called active by the depositor; ? = inconclusive; / = no result given; [ ] = remark or other dose. Compounds with a hit are over-represented: about 6% of the library has one in this group of screens. Calls come from the whole dose curve; as a rule, active = well fitted curve in the direction sought with a large enough effect; inconclusive = small, poorly fitted or top-dose-only effect, or another doubt; inactive = no such curve, though single readings can be large; an effect the other way counts as inactive or inconclusive. Unless noted, % is set by controls: 0 for no effect and ±100 for the full control effect; potency is the fitted concentration of half-maximal effect.

SMILES	PLK1 PBD block	Tau fibril FP	Sfp inh	Tau fluor cs	VDR inh	Tau ThT inhib
CCc1cc(SC#N)cc(C)c1N	?	?	1%	-24%	-22%	14µM*
CCOC(=O)N1CCC2(CC1)OC(=O)C(C)=C2C(=O)NCc1cccc(F)c1	/	-4%	/	-4%	-1%	-1%
O=C(N/N=C/c1cnc(N2CCCCC2)s1)c1ccc(Cl)cc1	30µM*	14%	-18%	?	-6%	?
O=C(Nc1nnc(C2CCCCC2)s1)C1CCN(C(=O)c2ccco2)CC1	/	/	/	/	7%	/
O=C(CNc1cccc2ccccc12)N/N=C/C(Br)=C/c1ccccc1	-6%	1%	7%	14µM*[quencher]	-6%	?
O=C1CC2(CCCC2)CC(=O)N1CCCCNC[C@H]1COc2ccccc2O1	/	-4%	9%	-9%	6%	-8%
CC1C(=O)NN=C1C(=O)N/N=C/c1ccco1 (stereo not given)	27µM*	-2%	-28%	1%	-21%	-3%
O=C(NC(NNc1ccc([N+](=O)[O-])cc1)(C(F)(F)F)C(F)(F)F)c1ccccc1Cl	?	-14%	-18%	?	79µM*	?
COc1cc2c(=O)n(Cc3ccccc3Cl)c(=O)n(CC(=O)Nc3ccccc3)c2cc1OC	/	?	/	-30%	-4%	10%
CCOC(=O)c1cc(-c2ccccc2)nn1CC1CC(c2cccnc2)=NO1 (stereo not given)	2%	/	/	/	-6%	/
N#Cc1c(-c2ccncc2)c2c([nH]c1=S)CCCC2	27µM*	-4%	5µM*	-17%	-14%	?
Cc1sc2ncnc(SCC(=O)NC(=O)c3cccn3C)c2c1C	17µM*	3%	-25%	-14%	-12%	?
O=C1NC(=S)N/C1=C\c1ccc(N2CCOCC2)cc1	3.8µM*	7%	9%	10%	?	10%
Cc1ccc(-c2cc(C(F)(F)F)n3nc(C(=O)Nc4ccon4)cc3n2)cc1C	-13%	-3%	19%	8%	89µM*	/
CCc1nn2c(=O)cc(COC(=O)c3ccccc3NC(=O)c3ccc(C(C)(C)C)cc3)nc2s1	/	4%	/	-7%	14%	-9%
CC1(C(=O)O)CCN1C(=O)c1cccc(C(F)(F)F)c1 (stereo not given)	0%	/	/	/	/	/
CCOc1ccc(NC(=O)CN(C)C2=NS(=O)(=O)c3ccccc32)cc1	-4%	/	/	/	/	/
O=C(CSc1nc(-c2ccc(F)cc2)nc2c1Cc1ccccc1O2)Nc1cccc(C(=O)O)c1	11µM*	7%	-21%	-2%	4%	0%
CC(=O)Nc1ccc(S(=O)(=O)N2CCC(NC(=O)C(Cc3ccccc3F)NC(C)=O)CC2)cc1 (stereo not given)	-6%	/	11%	/	-12%	/
CCOC(=O)c1cnc2c(N=Nc3cccc(Cl)c3)c(N)nn2c1N	/	-3%	9%	-13%	/	2.5µM*
Cc1nn(-c2ccc(N3CCCC3)nn2)c(C)c1CCC(=O)NCc1ccc(F)cc1	/	-4%	/	4%	8%	-18%
CC(C)Oc1ccc(CNC(=O)c2ccc(CS(=O)c3cccc(Cl)c3)o2)cc1 (stereo not given)	/	7%	/	-5%	6%	-4%
Cc1cccc(CNC(=O)c2ccc(C)c(-n3c(C)nc4cccnc43)c2)c1	/	-2%	/	-9%	4%	0%
CC(C)CNc1cc(NC2CCCCC2)c2c3c(onc13)-c1ccccc1C2=O	/	6%	/	?	?	?
CC(=O)Nc1sc(N/N=C/c2ccc(N(C)C)cc2)nc1-c1ccc(C)cc1	-20%	-6%	13%	32µM*[quencher]	-13%	16µM*
SMILES	PLK1 PBD block	Tau fibril FP	Sfp inh	Tau fluor cs	VDR inh	Tau ThT inhib
O=C(Nc1ccc(F)cc1)C(c1ccnc2ccccc12)N1CCN(C(=O)c2ccco2)CC1 (stereo not given)	-14%	/	/	/	/	/
O=C(CCN1C(=O)c2ccccc2C1=O)Nc1ccc(-c2nc3ccccc3s2)cc1	-8%	?	4%	-6%	-2%	?
O=C(O)CCCN1C(=O)/C(=C/c2cn(-c3ccccc3)nc2-c2cccs2)SC1=S	32%	?	-29%	-4%	-11%	16µM*
CCCn1c(C)nc2c(N3CCC(N4CCN(C)CC4)CC3)nc(C)nc21	/	-1%	19%	-3%	/	-1%
CC(C)N1CCc2[nH]c(=S)[nH]c(=O)c2C1	-4%	3%	45µM*	-10%	-9%	-3%
O=C(CCn1nnc2ccccc21)Nc1nnc(COc2ccccc2F)s1	-3%	-9%	-15%	-10%	-15%	-13%
CN(C(=O)c1cc2c(s1)-c1ccc(Cl)cc1SC2)c1cccc(C(F)(F)F)c1	/	-4%	/	-17%	11%	-12%
COc1cccc(-c2nn[nH]n2)c1O	-3%	1%	50µM*	11%	2%	3%
CCCC1OC(c2ccco2)OCC1CC (stereo not given)	-12%	/	/	/	3%	/
CCOc1ccc2[nH]c(=O)c(CN(CCO)C(c3nnnn3C3CCCCC3)C(C)C)cc2c1 (stereo not given)	-8%	1%	89µM*	3%	-18%	-11%
C/C(=N/Nc1ncc(Br)cn1)c1ccc(Br)cc1	4.7µM*	/	6%	/	?	/
O=C(O)c1cc(Cl)c2c(c1)[C@@H]1C=CC[C@@H]1[C@H](c1ccc(S(=O)(=O)N3CCOCC3)cc1)N2	27µM*	5%	?	6%	?	11%
Cc1[nH][nH]c(=O)c1C(c1c(C)[nH][nH]c1=O)c1cn(Cc2ccc(F)cc2)c2ccccc12	?	?	-15%	-25%	?	8.9µM*
O=C(Nc1cccc(C(F)(F)F)c1)c1cccnc1	-9%	-3%	6%	-5%	1%	0%
CCOc1ccc2c(c1)[C@@H]1C=CC[C@@H]1[C@H](c1ccccc1Cl)N2	/	10%	/	?	6%	?
O=C(O)c1ccccc1N/C=C\[N+](=O)[O-]	-5%	-6%	56µM*	-17%	16%	?
CC1(C)CC(=O)C(C(c2cc([N+](=O)[O-])ccc2Cl)C2C(=O)CC(C)(C)CC2=O)C(=O)C1	-23%	/	/	/	-14%	/
